# Screening data: PubChem BioAssay, National Center for Advancing Translational Sciences (NCATS)
# Hits are enriched below; roughly 19% of the tested compounds scored in any of these assays.
# TDP1 inh: TDP1 (human) enzyme inhibition; AID 485290; 0.28% of 350,000 active; recombinant TDP1, AlphaScreen DNA substrate cleavage; Potency, µM (top dose mostly 130 µM), usual class: inhibitors; also: nearly all actives have a fitted effect of over 40% in size
# Target sequence (Q9NUW8 whole entry, looked up): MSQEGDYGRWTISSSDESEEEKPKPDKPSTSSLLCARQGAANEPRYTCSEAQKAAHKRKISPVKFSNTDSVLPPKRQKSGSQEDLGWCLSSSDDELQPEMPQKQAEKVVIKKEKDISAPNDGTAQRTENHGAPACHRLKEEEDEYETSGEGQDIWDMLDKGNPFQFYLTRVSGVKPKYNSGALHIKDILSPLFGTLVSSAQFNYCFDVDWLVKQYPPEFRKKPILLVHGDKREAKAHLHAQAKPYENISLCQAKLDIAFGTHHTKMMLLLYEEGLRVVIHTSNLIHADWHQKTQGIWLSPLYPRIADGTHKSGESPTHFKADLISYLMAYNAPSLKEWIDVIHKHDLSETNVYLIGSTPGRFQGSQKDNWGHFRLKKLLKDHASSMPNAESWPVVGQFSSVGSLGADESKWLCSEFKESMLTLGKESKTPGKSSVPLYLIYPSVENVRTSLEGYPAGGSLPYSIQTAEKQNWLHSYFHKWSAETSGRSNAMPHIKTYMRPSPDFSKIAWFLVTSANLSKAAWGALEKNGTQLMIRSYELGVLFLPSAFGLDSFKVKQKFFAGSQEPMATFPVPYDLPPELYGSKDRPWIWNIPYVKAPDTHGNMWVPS
#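 Recombinant human Tdp1 (E. coli-expressed, 1 nM final) preincubated with compounds 15 min at room temperature, then 5'-biotin/3'-phosphotyrosine-FITC DNA substrate (15 nM final) added for 5 min. AlphaScreen beads (10 ug/ml final) added 10 min; cleavage lowers signal.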
# DT40 TDP1 no CPT: qHTS for Inhibitors of human tyrosyl-DNA phosphodiesterase 1 (TDP1): qHTS in cells in absence of CPT; DT40 Tdp1-/- hTDP1 cells, no CPT, ATP luminescence, 48 h; Potency, µM (top dose mostly 46.2 µM), usual class: inhibitors; 15% of 420,000 active; AID 686978, 2013; also: nearly all actives have a fitted effect of over 55% in size
#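 No-CPT arm: Tdp1-/-;hTDP1 DT40 cells (400/well) plus compounds, incubated ≥48 hr at 37 °C. Readout CellTiter-Glo luminescence.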
# VP16 counter: inhibits Gal4-VP16 luciferase reporter, ROR gamma counter-screen; Drosophila S2 Gal4-VP16 UAS-luciferase, luminescence, 20 h; Potency, µM (highest dose often 53.6 µM), actives largely listed as inhibitors; 3.5% of 310,000 active; AID 2546;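 also: Gal4-VP16 expression switched on by copper sulfate through the metallothionein promoter; nearly all actives have a fitted effect of over 50% in size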
# RORg inh: ROR gamma (mouse) transcription inhibition; 5.4% of 310,000 active; Potency, µM (series often up to 53.6 µM), hits mostly inhibitors; P51450; Drosophila S2 Gal4-RORgamma UAS-luciferase reporter, 20 h; also: nearly all actives have a fitted effect of over 60% in size
#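 ROR gamma transcriptional activity was tracked as Gal4-UAS luciferase output in stably transfected Drosophila Schneider cells, with compound added 1 hr before 700 uM copper sulfate induction and a 20 hr ambient-temperature incubation.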
# TDP1 cell CPT: growth inhibition of DT40 Tdp1-/-;hTDP1 cells with camptothecin (screen for TDP1 inhibitors); Potency, µM (highest dose often 46.2 µM), usual class: inhibitors; 12% of 420,000 active; chicken DT40 Tdp1-/-;hTDP1 cells + 20 nM CPT, ATP luminescence, 48 h; AID 686979; also: nearly all actives have a fitted effect of over 55% in size
#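 Chicken DT40 Tdp1-/- cells stably complemented with human TDP1 were seeded at 400 cells/well in medium containing 20 nM camptothecin, exposed to pin-transferred compounds, and grown at 37 °C for at least 48 hr. Viability was read as ATP luminescence.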
# A number is an active result; . = inactive; ? = inconclusive; / = no result shown; ! = a repeat was not active; [ ] = remark or other dose. Calls follow the shape of the dose curve; as a rule, active = well fitted curve in the direction sought with a large enough effect; inconclusive = small, poorly fitted or top-dose-only effect, or another doubt; inactive = no such curve, though single readings can be large; an effect the other way counts as inactive or inconclusive.
SMILES,TDP1 inh,DT40 TDP1 no CPT,VP16 counter,RORg inh,TDP1 cell CPT
Cc1nccc2c1[nH]c1ccccc12,.,24µM!,.,.,?
O=c1c2ccccc2nc(/C=C/c2ccccc2)n1-c1ccccc1O,/,23µM,.,.,.
C=CCOC(=O)C1=C(C)OC(N)=C(C(=O)OCC)C12C(=O)N(CC(N)=O)c1ccccc12 (centres undefined),.,.,?,.,.
C=CC[C@@H](CC(=O)N(CCO)Cc1ccccc1)C(=O)NC[C@H](OC(=O)[C@@H](CC=C)CC(=O)OC(C)(C)C)c1ccccc1,.,.,/,/,21µM
CCCCNC(=S)N(CCN(CC)CC)Cc1cc2cc3c(cc2[nH]c1=O)OCO3,/,15µM,.,.,?
CCCNC(=O)N1[C@H]2CC[C@@H]1C(C(=O)OC)=C(c1ccc(Cl)c(C(F)(F)F)c1)C2,.,15µM,/,/,16µM
CN(C)CP(=O)(Nc1ccccc1)N(C)C (centres undefined),.,.,.,.,.
CC1(C)CC(=O)C(C=NCCN2CCN(C(=O)Cc3ccc(Cl)cc3)CC2)=C(O)C1,.,.,.,.,.
CCCCCCCCCc1ccc(OCCOCCO)cc1,/,3µM,/,/,3µM
Clc1ccc(NC2=NCCCS2)cc1Cl,/,?,.,.,.
COc1cc(CN2CCN(C(=O)COc3ccccc3)CC2)cc(OC)c1OC,.,.,.,.,.
CCCCCn1c(=O)c(C(=O)Nc2ccccn2)c(O)c2ccccc21,/,4.6µM,?,.[1.91 µM],3.7µM
COc1cc(-c2ccc(-[n+]3nc(-c4ccccc4)nn3-c3ccc([N+](=O)[O-])cc3)c(OC)c2)ccc1-[n+]1nc(-c2ccccc2)nn1-c1ccc([N+](=O)[O-])cc1,/,6µM,?,?,2.7µM
Cc1cc(Cl)ccc1C(=O)C1CCCN(C2CCSCC2)C1 (centres undefined),.,20.6µM,.,.,25.9µM
O=[N+]([O-])c1ccc(C[n+]2c(-c3ccccc3)cc(-c3ccccc3)cc2-c2ccccc2)cc1,.,2.3µM,/,/,2.6µM
CCNc1nc(NC(C)(C)C)nc(SC)n1,/,.,/,/,?
CC(C)CC(NC(=O)CCCNC(=O)CCC(=O)OC1O[C@H]2OC3(C)CC[C@H]4[C@H](C)CCC(C1C)C24OO3)C(=O)O (some centres undefined),/,0.18µM,.,.,0.21µM
CC1Cc2cc(S(=O)(=O)N(Cc3ccccc3)C(C)C)ccc2N1C(=O)C1CCC1 (centres undefined),.,21µM,/,/,?
CN(C)c1cc(N)c2c(n1)CCC2 (tested in a mixture with another compound),.,.,.,.,.
O=C(N/N=C/c1c(O)n(C2CCCCC2)c(=S)[nH]c1=O)c1ccccc1O,.,?,3.2µM,4µM,?
CCC(=O)Nc1cc(C(=O)N2CCC3(CC2)OCCO3)ccc1S(=O)(=O)c1ccc(C)cc1,.,.,.,.,.
Cc1cccc(Cn2c(=O)n(Cc3ccc(C(=O)NC4CCN(Cc5ccccc5)CC4)cc3)c(=O)c3ccccc32)c1,.,3.3µM,/,/,4.1µM
Cc1ccc([C@H]2N[C@]3(CCCN(Cc4ccc(C(F)(F)F)cc4)C3=O)[C@H]3C(=O)N(Cc4ccccc4)C(=O)[C@@H]23)cc1,/,?,/,/,23µM
O=c1ccc2cc(O[C@H]3OC(CO)C(O)C(O)C3O)c(O)cc2o1 (some centres undefined),.,.,.,.,.
COc1ccccc1CN1CC[C@@]2(CCCN(C(=O)Oc3ccccc3)C2)C1,/,?,.,.,.
SMILES,TDP1 inh,DT40 TDP1 no CPT,VP16 counter,RORg inh,TDP1 cell CPT
CC(Cc1ccccc1)NCCC(=O)NC(C)Cc1ccccc1 (centres undefined),/,?,.,.,?
CCOC(=O)CNC(=O)N1Cc2cc(-c3ccccc3)ccc2-n2nncc2C1,/,.,/,/,.
CCCCCn1c(=O)c(C(=O)NCc2ccccc2Cl)c(O)c2ccccc21,/,?,?,.[1.91 µM],?
COc1ccc(-n2c(/C=C\c3ccccc3F)nc3ccccc3c2=O)c(OC)c1,.,23µM,/,/,15µM
CN1C(=O)NC(=O)C(C)(C2=CCCCC2)C1=O (centres undefined),.,.,.,.,.
COc1ccccc1N=c1scc(-c2ccc(S(=O)(=O)N3CCCC3)cc2)n1C,.[12.3 µM],2.9µM,/,/,5.2µM
O=c1c(C=NCc2cccs2)c(O)n(C2CCCCC2)c(=O)n1C1CCCCC1,.,?,.,.,.
CC(=O)c1cccc(-c2ccnc3c2CC(C(=O)NCCc2ccccc2)O3)c1 (centres undefined),/,3.7µM,/,/,4.6µM
CN1C[C@H](C(=O)N[C@]2(C)O[C@@]3(O)[C@@H]4CCCN4C(=O)[C@H](Cc4ccccc4)N3C2=O)CC2c3cccc4[nH]cc(c34)C[C@H]21 (some centres undefined),/,18.4µM!,/,/,?
CCN(CCNc1ccc([N+](=O)[O-])c2cccnc12)S(=O)(=O)c1ccccc1,.,.,.,.,.
NS(=O)(=O)c1ccc(CCNc2nn3c(-c4ccc(F)c(Cl)c4)cnc3s2)cc1,/,23µM,/,/,16µM
O=C(CCC(=O)N1C[C@H]2C[C@@H](C1)c1cccc(=O)n1C2)NCc1cccc(C(F)(F)F)c1,/,.,.,.,.
CCc1nc2c(OCc3ccc(C(F)(F)F)cc3)cccn2c1N(C)C(=O)C(C)C,/,26µM,/,/,?
COc1ccc(OC)c(CN2CCN(C(=O)Cc3ccccc3)CC2)c1,/,.,.,.,.
CCOC(=O)c1c(C)n(Cc2ccccc2)c2ccc(OCC(O)CN3C(=O)CNC3=O)cc12 (centres undefined),.,15µM,.,.,?
CN(C)C(=O)Oc1ccc(OC(=O)N(C)C)cc1,.,.,.,.,.
COc1ccc(-c2nn(CCC#N)cc2C(=O)NCc2ccccc2)cc1[N+](=O)[O-],/,.,.,.,.
O=C(Nc1cccc(Cl)c1)OC1CN2CCC1CC2 (centres undefined),.,5.2µM,?,?,5.2µM
Cc1ccc(N2C(=O)NC(=O)C(CCc3ccccn3)(Cc3cccc(Cl)c3Cl)C2=O)cc1 (centres undefined),.,.,.,.,.
C=CCN1CCCC1CNC(=O)c1cc2[nH]nnc2cc1OC (centres undefined),/,?,/,/,.
CCCCNC(=O)C1CCCN(Cc2nc(-c3ccc(Cl)cc3)oc2C)C1 (centres undefined),.,4.11µM,/,/,6.51µM
COc1cc2c(cc1O)[C@@H]1Cc3ccc(OC)c(O)c3CN1CC2,/,4.1µM,/,/,4.6µM
c1csc(C2(N3CCCCC3)CCCCC2)c1,.,.,.,.,.
